High-throughput results: PubChem BioAssay, several laboratories
Rows were chosen to be rich in hits. Some 5.4% of all compounds tested hit in one or more screens of this group.
A3A deaminase = APOBEC3A ssDNA deaminase inhibitors, primary screen, selectivity assay for APOBEC3G inhibitor project, biochemical, FAM/TAMRA oligo cleavage fluorescence. inhibition, % at 20 µM. actives 0.41% (n = 330,000). DNA dC->dU-editing enzyme APOBEC-3A (Homo sapiens), P31941. recombinant A3A, FAM/TAMRA ssDNA deamination fluorescence. AID 493011, 2011;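 active means at least 40% inhibition at 20 µM here, with at most 30% in a related deaminase screen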;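 further: plate controls were A3A with DMSO for no effect and wells lacking A3A enzyme for full effect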
Target sequence (P31941 whole entry, looked up): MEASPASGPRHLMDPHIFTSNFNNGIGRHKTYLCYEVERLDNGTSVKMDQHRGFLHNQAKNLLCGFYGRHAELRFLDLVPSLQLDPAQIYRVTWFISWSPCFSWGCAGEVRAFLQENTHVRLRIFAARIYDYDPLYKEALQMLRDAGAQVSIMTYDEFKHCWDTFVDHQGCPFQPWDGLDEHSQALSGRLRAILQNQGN
aDG glyco up = activators of alpha-DG glycosylation, primary screen, uHTS, Pro5-aDG cells, AlphaScreen | alpha-DG glycosylation AlphaScreen (IIH6); 0% Pro5, 100% B10-LARGE cell signal | activation, % at 10 µM | actives 0.22% (n = 360,000);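 active means activation of at least 8% versus controls, or a plate z-score of at least 8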;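 further: Pro5 are CHO cells carrying HIG-tagged alpha-DG that lacks glycosylation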
rCAG RNA binder = binders of r(CAG) RNA repeats, primary screen, biochemical, fluorescence | r(CAG) RNA repeat, TO-PRO-1 dye displacement fluorescence | inhibition, % at 3 µM | AID 651821, 2012 | actives 1.3% (n = 370,000);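 active means inhibition above the plate cutoff, the mean of all test compounds on that plate plus 3 SD, cut at about 35% in these data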;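 further: 0% = DMSO alone and 100% = 100 µM mitoxantrone as full dye displacement; higher means more dye released from RNA so lower well fluorescence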
PHOSPHO1 block = PubChem AID 1565 | Phosphoethanolamine/phosphocholine phosphatase (Homo sapiens), Q8TCT1 | recombinant PHOSPHO1, absorbance phosphatase assay | inhibition, % at 13.3 µM | actives 1.1% (n = 290,000); in the data active means inhibition above about 60%
A3G deaminase = APOBEC3G DNA deaminase inhibitors, primary screen, biochemical, fluorescence, single-stranded DNA substrate, uHTS; DNA dC->dU-editing enzyme APOBEC-3G (Homo sapiens), Q9HC16; recombinant A3G, ssDNA deamination FAM/TAMRA fluorescence; inhibition, % at 20 µM; actives 0.28% (n = 330,000);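 active means inhibition of at least 40% at 20 µM, with no more than 30% in the related APOBEC3A deaminase screen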;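 further: plate controls were DMSO wells with A3G for no effect and wells lacking A3G enzyme for full effect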
ALR inh = inhibitors of human ALR sulfhydryl oxidase, primary screen, biochemical, H2O2 detection, HRP-luminol luminescence, single point | purified ALR, DTT oxidation | inhibition, % (test concentration not listed) | actives 3.8% (n = 290,000) | AID 485317, 2010;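 active means mean replicate inhibition above about 79%, with every replicate also reaching it, limit read from the data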
Target sequence (P55789 whole entry, looked up): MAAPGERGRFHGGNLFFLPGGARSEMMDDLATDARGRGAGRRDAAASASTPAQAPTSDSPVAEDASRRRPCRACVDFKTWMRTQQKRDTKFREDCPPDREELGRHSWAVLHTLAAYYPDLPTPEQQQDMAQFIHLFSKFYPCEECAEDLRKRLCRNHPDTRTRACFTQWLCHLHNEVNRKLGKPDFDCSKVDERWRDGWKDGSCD
* marks the source's active call; other numbers are inactive results; x = not tested or not shown.

SMILES	A3A deaminase	aDG glyco up	rCAG RNA binder	PHOSPHO1 block	A3G deaminase	ALR inh
COC(CNC(=O)c1cn(C)c2ccc(S(=O)(=O)N3CCOCC3)cc2c1=O)OC	-2	0	1	23	-4	2
CCCc1cc(=O)[nH]c(SCc2cccnc2)n1	-2	1	-1	-3	-7	97*
CCN(CCC#N)c1ccc(/C=N/Nc2nc(C)cc(=O)[nH]2)c(C)c1	-4	1	2	-7	0	99*
COc1ccc(-c2cnn(-c3ccccc3)c2N)cc1OC	0	0	-8	3	2	90*
Cc1nnc2n(c1=O)N=C(c1ccc(Cl)cc1)CS2	6	0	3	0	1	99*
O=C(CSc1nc(=O)n(CCCN2CCOCC2)c2c1CCCC2)Nc1cccc([N+](=O)[O-])c1	0	0	4	x	-3	5
CN(C)[C@@H]1CCN(c2cccc3c2S(=O)(=O)N2CC[C@H](C2)O3)C1	x	x	2	x	x	x
Cc1cc(C)c(C)c(S(=O)(=O)N2C(=S)NC(=O)C2C(C)C)c1C (configuration not stated)	1	0	29	-22	17	96*
O=C(CSc1nnc(CNC(=O)c2c(F)cccc2F)o1)Nc1ccc2c(c1)OCO2	-2	0	0	5	-4	98*
CSCc1ccc(C(=O)NCc2ccc(F)cc2)cc1	2	0	0	3	0	98*
CC12CCC(C(N)C1=O)C2(C)C (configuration not stated)	x	0	1	x	x	x
COC(=O)[C@]12C[C@H](CC(=O)NCC3CCCCC3)C(=O)N(Cc3ccccc3)C1=C[C@H](C1CCCC1)O[C@@H]2C	x	x	1	x	x	x
Nc1nnc(SCC(=O)c2cccc([N+](=O)[O-])c2)s1	4	0	4	-17	-10	-9
N#Cc1cc2c([nH]c1=S)CCCCCC2	-6	0	6	93*	39	x
CC(C)(C)N1Cc2nnn(Cc3ccccc3)c2-c2ccccc2S1(=O)=O	x	x	0	x	x	x
COc1ccc(-c2ccc(CCC(=O)O)n2NC(=O)c2ccc(O)cc2)cc1	-4	0	4	63*	-11	98*
Nc1cc(C(=O)O)ccc1Nc1ccccc1	1	0	18	0	1	x
COc1cc(NS(=O)(=O)c2ccc(NC(=S)NC(=O)C(C)(C)C)cc2)nc(OC)n1	1	0	10	20	2	19
Cc1cc(=O)[nH]c(SCc2nc3ccc([N+](=O)[O-])cc3[nH]2)n1	0	0	7	-19	-6	-12
Cc1[nH]nc2c1C(C1CC=CCC1)C(C#N)=C(N)O2 (configuration not stated)	-5	1	-4	3	-8	x
FC(F)(F)c1cccc(NC(=S)NCCc2ccccn2)c1	-3	0	-3	10	-9	77*
C[C@H](O)[C@@H]1C(=O)N2CCc3c([nH]c4ccccc34)[C@@H]2C[C@@H]1N(C)C(=O)Nc1ccc(Br)cc1	x	x	7	x	x	x
CCOc1ccc(-c2nnc(SCc3nnc(-c4ccccc4)o3)n2-c2ccccc2F)cc1	4	1	0	73*	1	-5
CC(=O)Nc1ccc(C(=O)NNS(=O)(=O)c2ccc(C)cc2)cc1	-2	1	0	30	-1	54
c1ccc(-c2nnc3n2N=C(c2ccc4ccccc4c2)CS3)cc1	x	x	6	x	x	x
SMILES	A3A deaminase	aDG glyco up	rCAG RNA binder	PHOSPHO1 block	A3G deaminase	ALR inh
COc1ccc(NC(=S)Nc2cc(C)[nH]n2)cc1Cl	-2	0	0	-133	4	1
O=C(NCCO)c1ccc2nc(-c3ccco3)c(-c3ccco3)nc2c1	79	0	54*	74*	78	-24
CCNC(=O)N1CCN(c2ccc(N3CCN(C(=O)NCC)[C@@H](C)C3)c(C)c2)[C@@H](C)C1	x	x	0	x	x	x
CCOC(=O)/C(C#N)=C/c1cc2cc(C)c(C)cc2nc1Cl	0	0	4	34	-7	66
Cc1ccc(N(CC(=O)NC(C)(C)C)C(=O)CCC(=O)Nc2ccccn2)cc1	x	0	-4	x	x	x
S=c1nc(C23CC4CC(CC(C4)C2)C3)[nH][nH]1	-6	0	1	51	11	7
O=C(NNC(=S)NC(=O)c1ccccc1[N+](=O)[O-])c1ccccc1[N+](=O)[O-]	-2	0	5	85*	3	-2
COc1ccc(-c2nc(CCl)cs2)cc1OC	4	0	1	26	-2	99*
FC(F)(F)c1ccccc1Cc1c(-c2ccco2)nc2ccc(Cl)cn12	x	0	18	x	x	x
CCOC(=O)CN1C(=O)N(c2ccc(OC)cc2)[C@H]2CC3c4ccccc4C[C@]3(C)[C@@H](C(=O)N(C)C3CCCCC3)C[C@H]21 (some centres not stated)	x	x	6	x	x	x
CCOC(=O)Nc1cccc(Nc2ccccc2)c1	-1	0	0	14	-2	99*
COc1ccc(C(=O)CC(=O)c2ccc(OC)cc2)cc1	-5	0	2	x	-6	-2
COc1ccc(NC2CCCN(Cc3cccc4cnccc34)C2)cc1OC (configuration not stated)	-1	0	-5	x	0	95*
CC(=O)Nc1ccc(SCC(=O)c2cc(C)n(-c3ccccc3F)c2C)cc1	-9	0	-4	-20	-7	98*
C/C(=N\Nc1ccc(C)c(Cl)c1)c1cccnc1	0	0	5	39	1	99*
COc1cc(/C=N/NS(=O)(=O)c2ccc(C)c([N+](=O)[O-])c2)cc([N+](=O)[O-])c1O	-4	0	11	30	-4	93*
CC1(C)CC2(CC(C)(C(=O)CSc3nc4ccccc4s3)OC2=O)C(=O)O1 (configuration not stated)	1	0	9	-53	-6	91*
CCn1c(SCC(=O)Nc2ccc(C(N)=O)cc2)nc2sc(C)c(C)c2c1=O	x	x	3	x	x	x
Cc1cccc(NCc2ccccc2O)c1	-1	1	4	-1	-4	99*
